Assay results published in PubChem BioAssay (NCATS).
Records with an inconclusive call do not appear. Activity calls are given as the source filed them. Unless noted, calls come from the whole dose curve; as a rule, active = well fitted curve in the direction sought with a large enough effect; inconclusive = small, poorly fitted or top-dose-only effect, or another doubt; inactive = no such curve, though single readings can be large; an effect the other way counts as inactive or inconclusive.

Columns and labels:
[1] = MultiTox-Fluor Cytotoxicity Assay - LYMP1-001 - Dead Cells (AID 946);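 note: cells exposed to compound for 16 h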; note: potency is the fitted concentration of half-maximal effect
Outline: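 AC50 from Hill fit of concentration-response; data normalized to DMSO (basal) and 15 uM tetraoctylammonium bromide (100%). LYMP1-001 lymphoblastoid cells, 2500/well, 16 hr compound at 37 C; dead-cell protease fluorescence, Ex/Em 485/520.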

[2] = MultiTox-Fluor Cytotoxicity Assay - LYMP1-001 - Live Cells (AID 947); note: potency is the fitted concentration of half-maximal effect
[3] = Cell Viability - LYMP1-002 - Assay at 16 hr (AID 948); note: potency is the fitted concentration of half-maximal effect
Outline: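 ATP luminescence (CellTiter-Glo) was measured after 16 hr compound exposure at 37 C of 2500 lymphoblastoid LYMP1-002 cells per well. Concentration-response curves were fitted with the Hill equation to give AC50.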

[4] = MultiTox-Fluor Cytotoxicity Assay - LYMP1-002 - Live Cells (AID 955);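 note: cells exposed to compound for 16 hours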; note: potency is the fitted concentration of half-maximal effect
Outline: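 Cytotoxicity in the human lymphoblastoid line LYMP1-002 is measured as loss of live-cell protease activity after 16 h treatment in complete culture medium. AC50 is derived from Hill-equation fits of qHTS concentration-response data.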

[5] = MultiTox-Fluor Cytotoxicity Assay - LYMP1-002 - Dead Cells (AID 960); note: nearly all actives have a fitted effect of over 60% in size; note: potency is the fitted concentration of half-maximal effect
Outline: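 Acute cytotoxicity in a human lymphoblastoid line is scored as rising dead-cell protease signal after 16 hr exposure at 37 C, measured fluorometrically (485/520).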

[6] = MultiTox-Fluor Cytotoxicity Assay - LYMP1-003 - Dead Cells (AID 961);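 note: cells exposed to compound for 16 h at 37 °C; nearly all actives have a fitted effect of over 70% in size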
Outline: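 Human lymphoblastoid LYMP1-003 cells (2500/well) were treated with compounds for 16 hr at 37 C in complete medium. Dead-cell protease release was read by bis-AAF-R110 fluorescence (Ex/Em 485/520). AC50 came from Hill fits, normalized to DMSO and 15 uM tetraoctylammonium bromide.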

[7] = MultiTox-Fluor Cytotoxicity Assay - LYMP1-003 - Live Cells (AID 962);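 note: cells exposed to compound for 16 hours at 37 °C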; note: potency is the fitted concentration of half-maximal effect
Outline: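 Cells plated at 2500 per well and incubated 5 hr; compounds added and incubated 16 hr at 37 C; MultiTox-Fluor reagent added for 60 min at room temperature; fluorescence of liberated AFC measured at 405/510 nm.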

[8] = Cell Viability - LYMP1-003 - Assay at 40 hr (AID 964); note: nearly all actives have a fitted effect of over 60% in size; note: potency is the fitted concentration of half-maximal effect
Outline: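 This qHTS cytotoxicity screen treats human lymphoblastoid cells (LYMP1-003) with compounds for 40 hr and quantifies cellular ATP via luciferase luminescence.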

[9] = Cell Viability - LYMP2-004 (AID 966); note: nearly all actives have a fitted effect of over 65% in size; note: potency is the fitted concentration of half-maximal effect
Outline: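 Acute toxicity is scored as a concentration-dependent drop in intracellular ATP, quantified by luciferase luminescence, in human lymphoblastoid cells exposed to compound for 24 hr. AC50 derives from Hill-equation modelling.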

[10] = Cell Viability - LYMP2-005 (AID 967); note: potency is the fitted concentration of half-maximal effect
Outline: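 LYMP2-005 human lymphoblastoid cells (2500/well) were treated with compounds for 24 h at 37 C. Intracellular ATP was then measured by CellTiter-Glo luminescence after 30 min at room temperature. AC50 values came from Hill-equation fits of qHTS concentration-response data.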

[11] = Cell Viability - LYMP2-009 (AID 968); note: nearly all actives have a fitted effect of over 55% in size; note: potency is the fitted concentration of half-maximal effect
[12] = Cell Viability - LYMP2-011 (AID 969); note: nearly all actives have a fitted effect of over 60% in size; note: potency is the fitted concentration of half-maximal effect
Outline: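 Acute toxicity is scored as a concentration-dependent drop in intracellular ATP of a human lymphoblastoid line after 24 hr treatment. Values are AC50s modeled with the Hill equation.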

[13] = Cell Viability - LYMP2-013 (AID 970); note: nearly all actives have a fitted effect of over 55% in size; note: potency is the fitted concentration of half-maximal effect
Outline: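 Acute toxicity was measured in human lymphoblastoid cells (2500/well) exposed to compound titrations for 24 hr, with ATP luminescence (CellTiter-Glo) as read-out and AC50 fitted by Hill equation.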

[14] = Cell Viability - LYMP2-015 (AID 971); note: nearly all actives have a fitted effect of over 55% in size; note: potency is the fitted concentration of half-maximal effect
Outline: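 Acute toxicity was scored as a concentration-dependent drop in intracellular ATP in lymphoblastoid cells after 24 hr compound exposure in complete medium. Detection used CellTiter-Glo luciferase luminescence.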

[15] = Cell Viability - LYMP2-017 (AID 972);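 note: cells exposed to compound for 24 hours at 37 °C; nearly all actives have a fitted effect of over 55% in size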; note: potency is the fitted concentration of half-maximal effect
Outline: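 Steps: plate 2500 lymphoblastoid cells per well; incubate 5 hr at 37 C; add compound across a concentration series and incubate 24 hr at 37 C; add CellTiter-Glo and read luminescence after 30 min at room temperature; fit Hill curves for AC50.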

[16] = Cell Viability - LYMP2-019 (AID 973); note: nearly all actives have a fitted effect of over 55% in size; note: potency is the fitted concentration of half-maximal effect
Outline: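 Cells plated at 2500/well and allowed 5 hr at 37 C before compound addition. After 24 hr incubation, CellTiter-Glo reagent was added, plates sat 30 min at room temperature, and luminescence was recorded.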

[17] = biological target: Pyruvate kinase PKM (Homo sapiens) (UniProt P14618); experiment: qHTS Assay for Activators of Human Muscle Pyruvate Kinase (AID 954; active = well fitted curve in the direction sought with a large enough effect, not every such curve was filed as active)
Sequence of Pyruvate kinase PKM (Homo sapiens) (P14618 whole entry, looked up): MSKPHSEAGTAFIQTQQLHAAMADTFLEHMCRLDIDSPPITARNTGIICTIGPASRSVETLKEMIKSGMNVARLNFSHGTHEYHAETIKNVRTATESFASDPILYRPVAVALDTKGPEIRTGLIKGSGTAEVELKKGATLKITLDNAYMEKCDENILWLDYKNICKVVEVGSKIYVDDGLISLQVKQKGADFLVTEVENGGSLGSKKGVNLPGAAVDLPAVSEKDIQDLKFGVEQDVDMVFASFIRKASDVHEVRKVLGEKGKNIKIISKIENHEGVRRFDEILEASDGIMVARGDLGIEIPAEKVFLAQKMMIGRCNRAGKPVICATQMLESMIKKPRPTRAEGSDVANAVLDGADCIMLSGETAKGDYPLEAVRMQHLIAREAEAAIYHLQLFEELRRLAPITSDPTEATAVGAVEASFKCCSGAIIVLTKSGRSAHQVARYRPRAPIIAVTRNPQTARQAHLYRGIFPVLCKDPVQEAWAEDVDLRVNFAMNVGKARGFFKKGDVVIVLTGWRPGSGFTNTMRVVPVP
Outline: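 Luminescence from a luciferase ATP-detection/stop reagent reported PKM2 activity. Reactions contained 0.1 nM purified human enzyme, 0.5 mM PEP, 0.1 mM ADP and 7 mM MgCl2 at pH 7.2, run 1 h at RT.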

[18] = biological target: Pyruvate kinase (Leishmania mexicana) (UniProt Q27686); experiment: qHTS Validation Assay for Inhibitors of Leishmania Mexicana Pyruvate Kinase (AID 945)
Sequence of Pyruvate kinase (Leishmania mexicana) (Q27686 2-499 E452W): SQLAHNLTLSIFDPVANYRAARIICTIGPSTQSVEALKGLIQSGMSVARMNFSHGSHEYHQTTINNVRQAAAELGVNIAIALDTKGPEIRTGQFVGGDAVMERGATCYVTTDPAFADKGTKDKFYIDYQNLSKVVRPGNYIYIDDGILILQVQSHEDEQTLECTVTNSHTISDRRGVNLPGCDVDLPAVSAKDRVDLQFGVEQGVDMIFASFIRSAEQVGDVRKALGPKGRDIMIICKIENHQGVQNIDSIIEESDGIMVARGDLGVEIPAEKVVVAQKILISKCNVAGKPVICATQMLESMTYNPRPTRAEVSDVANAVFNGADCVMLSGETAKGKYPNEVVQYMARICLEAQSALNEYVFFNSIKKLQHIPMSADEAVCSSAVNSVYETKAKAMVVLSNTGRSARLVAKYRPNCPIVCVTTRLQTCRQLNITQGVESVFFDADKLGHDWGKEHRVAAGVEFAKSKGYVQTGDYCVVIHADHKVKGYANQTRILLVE
Outline: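 Substrate mix (0.5 mM PEP, 0.1 mM ADP, 7 mM MgCl2, 50 mM KCl, pH 7.2 imidazole) received compound by pin tool, then 0.2 nM LmPYK E451W. After 1 h at room temperature, PKLight was added and luminescence measured.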

[19] = biological target: Muscarinic acetylcholine receptor M1 (Rattus norvegicus) (UniProt P08482); experiment: qHTS Assay for Antagonists of Acetylcholine Muscarinic M1 Receptor: Kinetic Measurement of Intracellular Calcium Response (AID 943);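 note: Fluo-4 calcium signal as peak divided by basal fluorescence over 4 min; series mostly up to about 35 µM; nearly all actives have a fitted effect of over 75% in size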
Sequence of Muscarinic acetylcholine receptor M1 (Rattus norvegicus) (P08482 whole entry, looked up): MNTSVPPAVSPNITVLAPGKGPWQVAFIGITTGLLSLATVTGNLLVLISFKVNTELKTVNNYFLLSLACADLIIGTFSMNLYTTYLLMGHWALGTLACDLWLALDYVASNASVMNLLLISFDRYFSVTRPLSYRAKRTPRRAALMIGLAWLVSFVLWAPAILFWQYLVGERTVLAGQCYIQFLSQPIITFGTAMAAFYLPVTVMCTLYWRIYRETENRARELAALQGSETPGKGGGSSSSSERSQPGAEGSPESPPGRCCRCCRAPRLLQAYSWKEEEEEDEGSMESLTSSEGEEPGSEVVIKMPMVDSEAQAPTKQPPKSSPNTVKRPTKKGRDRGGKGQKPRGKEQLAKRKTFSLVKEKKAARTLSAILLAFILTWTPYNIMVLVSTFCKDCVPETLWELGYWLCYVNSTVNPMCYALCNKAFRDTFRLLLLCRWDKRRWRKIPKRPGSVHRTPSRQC
Outline: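 Intracellular calcium flux, recorded with Fluo-4 in a kinetic plate reader, served as signal; the response to carbachol at EC80 (100 nM final) was taken as maximal over minimal fluorescence after a 10 min compound pre-incubation in rat M1-CHO cells.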

[20] = biological target: Muscarinic acetylcholine receptor M1 (Rattus norvegicus) (UniProt P08482); experiment: qHTS Assay for Antagonists of Acetylcholine Muscarinic M1 Receptor: Measurement of IP-One Response (AID 944); note: nearly all actives have a fitted effect of over 75% in size
Outline: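 Steps: plate transfected CHO-M1 cells overnight; add test compound, 10 min; add carbachol (200 nM, EC80) in stimulation buffer with LiCl; incubate 30 min; add labelled IP1 tracer and anti-IP1 antibody in lysis buffer; read HTRF after 10 min.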

Measured: Potency

C[C@]12C=CC(=O)C=C1CC[C@@H]1[C@@H]2C(=O)C[C@@]2(C)[C@H]1CC[C@]2(O)C(=O)CO
not listed: [17] | [18] | [19] | [20]
inactive: all other assays above

CC(=O)[C@H]1CC[C@H]2[C@@H]3CCC4=CC(=O)CC[C@]4(C)[C@H]3CC[C@]12C
active: [5] 15.8 µM
inactive: [2] | [17] | [4] | [7]

CC1=NN(c2ccccc2)C(=O)C1
not listed: [2] | [17] | [18] | [19] | [20]
inactive: all other assays above

CC(C)(C)NC(=O)[C@H]1CC[C@H]2[C@@H]3CC[C@H]4NC(=O)C=C[C@]4(C)[C@H]3CC[C@]12C
inactive: [18] | [17]

Cc1ncc([N+](=O)[O-])n1CCO
not listed: [17] | [18] | [19] | [20]
inactive: all other assays above

O=C(O)c1cc(=O)[nH]c(=O)[nH]1
not listed: [17] | [18] | [19] | [20]
inactive: all other assays above

NNC(=O)c1ccncc1
not listed: [17] | [18] | [19] | [20]
inactive: all other assays above

CC[C@H](C)C(=O)O[C@H]1C[C@@H](C)C=C2C=C[C@H](C)[C@H](CC[C@@H]3C[C@@H](O)CC(=O)O3)[C@H]21
not listed: [5] | [8] | [9] | [10] | [17] | [18] | [19] | [20]
inactive: all other assays above

COc1ccc2cc3[n+](cc2c1OC)CCc1cc2c(cc1-3)OCO2
inactive: [1] | [3] | [4] | [6] | [7] | [9] | [12]

NC(N)=NC(N)=NCCc1ccccc1
not listed: [9] | [10] | [14] | [16] | [17] | [18] | [19] | [20]
inactive: all other assays above

NC(=O)c1cccc(N)c1
inactive: [18] | [17]

CCc1cc(C(N)=S)ccn1
not listed: [17] | [18] | [19] | [20]
inactive: all other assays above

Cc1ccc(S(=O)(=O)N[C@@H](Cc2ccccc2)C(=O)CCl)cc1
inactive: [19] | [20] | [18] | [17]

Cc1cc(NS(=O)(=O)c2ccc(N)cc2)no1
not listed: [17] | [18] | [19] | [20]
inactive: all other assays above

N=C(N)c1ccc(OCCCCCOc2ccc(C(=N)N)cc2)cc1
active: [8] 39.8 µM
inactive: [1] | [2] | [3] | [4] | [5] | [6] | [7] | [9] | [11]

Cc1noc(NS(=O)(=O)c2ccc(N)cc2)c1C
not listed: [17] | [18] | [19] | [20]
inactive: all other assays above

CN(C)c1ccc(C(=C2C=CC(=[N+](C)C)C=C2)c2ccc(N(C)C)cc2)cc1
active: [1] 12.6 µM | [2] 25.1 µM | [3] 6.31 µM | [4] 10 µM | [5] 3.98 µM | [7] 15.8 µM | [8] 2.51 µM | [9] 1.58 µM | [10] 2.51 µM | [11] 2.51 µM | [12] 2.51 µM | [13] 3.98 µM | [14] 2.51 µM | [15] 3.98 µM | [16] 3.16 µM

Cc1ccnc2c1NC(=O)c1cccnc1N2C1CC1
not listed: [17] | [18] | [19] | [20]
inactive: all other assays above

N[C@@H](Cc1ccc(O)c(O)c1)C(=O)O
inactive: [20] | [17]

OCc1ccc(-c2nn(Cc3ccccc3)c3ccccc23)o1
inactive: [19] | [18] | [17]

COc1cc2ncnc(Nc3cccc(Cl)c3)c2cc1OC
inactive: [18] | [17]

Cc1nnc(NS(=O)(=O)c2ccc(N)cc2)s1
not listed: [17] | [18] | [19] | [20]
inactive: all other assays above

O=C(N[C@H](CO)[C@H](O)c1ccc([N+](=O)[O-])cc1)C(Cl)Cl
not listed: [17] | [18] | [19] | [20]
inactive: all other assays above
